PubChem BioAssay AID1159580 (chemical genetic matrix, 2015)
Where “and” joins values, the source holds several entries; their conditions need not be identical. Equal values may be shown once. About 2,000 (36%) of roughly 5,500 compounds were called active. Not shown: some 18% with an inconclusive outcome. No stated cut-off is given here; in the data, active means normalized growth mostly below about 0.91 (no sharp cut-off); inconclusive means no clear call, values can overlap the other calls; inactive means mostly above about 0.92. The list shows a part of the results.

Experiment: chemical genetic growth profiling, strain panel (AID 1159580);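 further: tested at 20 µM; growth read once vehicle control cultures reached saturation at 30 °C; 1 = growth at the plate median or of vehicle wells; lower values mean less growth of the strain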
Details: S. cerevisiae deletion strains, growth OD

Measured: normalized growth

Clc1ccc(COC(Cn2ccnc2)c2ccc(Cl)cc2Cl)cc1 (stereo not given)
active: locus YAL013W, strain DEP1, active compounds read low 0.0557 | locus YAL021C, strain ccr4, active compounds read low 0.0668 | locus YAL026C, strain drs2, active compounds read low 0.0618 | locus YAL030W, strain snc1, active compounds read low 0.0554 | locus YBL061C, strain skt5, active compounds read low 0.0644 | locus YBR009C, strain hhf1, active compounds read low 0.0597 | locus YBR021W, strain FUR4, active compounds read low 0.086 | locus YBR023C, strain chs3, active compounds read low 0.0622 | locus YBR171W, strain sec66, active compounds read low 0.0758 | locus YBR229C, strain ROT2, active compounds read low 0.0463 | locus YBR231C, strain swc5, active compounds read low 0.0645 | locus YBR279W, strain paf1, active compounds read low 0.0619 | locus YCL011C, strain gbp2, active compounds read low 0.0566 | locus YCL016C, strain dcc1, active compounds read low 0.0644 | locus YCL029C, strain bik1, active compounds read low 0.06 | locus YCL061C, strain MRC1, active compounds read low 0.0624 | locus YCL069W, strain vba3, active compounds read low 0.0606 | locus YCR088W, strain abp1, active compounds read low 0.0621 | locus YDL005C, strain med2, active compounds read low 0.0718 | locus YDL035C, strain GPR1, active compounds read low 0.0503 | locus YDL040C, strain nat1, active compounds read low 0.0573 | locus YDL074C, strain BRE1, active compounds read low 0.0774 | locus YDL101C, strain DUN1, active compounds read low 0.055 | locus YDL134C, strain PPH21, active compounds read low 0.0501 | locus YDL185W, strain tfp1, active compounds read low 0.0607 | locus YDL192W, strain arf1, active compounds read low 0.0606 | locus YDR001C, strain nth1, active compounds read low 0.0586 | locus YDR069C, strain doa4, active compounds read low 0.0605 | locus YDR101C, strain arx1, active compounds read low 0.0571 | locus YDR137W, strain rgp1, active compounds read low 0.093 | locus YDR150W, strain NUM1, active compounds read low 0.055 | locus YDR159W, strain sac3, active compounds read low 0.0898 | locus YDR162C, strain NBP2, active compounds read low 0.0476 | locus YDR195W, strain ref2 0.131 | locus YDR297W, strain sur2, active compounds read low 0.0541 | locus YDR318W, strain mcm21, active compounds read low 0.061 | locus YDR334W, strain swr1, active compounds read low 0.0622 | locus YDR335W, strain msn5, active compounds read low 0.0604 | locus YDR388W, active compounds read low 0.0583 | locus YDR392W, strain spt3, active compounds read low 0.0764 | locus YDR502C, strain sam2, active compounds read low 0.0603 | locus YEL003W, strain gim4, active compounds read low 0.0531 | locus YEL037C, strain rad23, active compounds read low 0.0573 | locus YEL061C, strain CIN8 (second series), active compounds read low 0.0612 | locus YEL061C, strain CIN8, active compounds read low 0.0491 | locus YER015W, strain faa2, active compounds read low 0.0598 | locus YER016W, strain bim1, active compounds read low 0.0634 | locus YER110C, active compounds read low 0.0724 | locus YER111C, strain swi4, active compounds read low 0.0738 | locus YER155C, strain BEM2 (second series), active compounds read low 0.0963 | locus YER155C, strain BEM2, active compounds read low 0.0618 | locus YER167W, strain BCK2, active compounds read low 0.0498 | locus YFR010W, strain ubp6, active compounds read low 0.0675 | locus YGL078C, strain dbp3, active compounds read low 0.0728 | locus YGL086W, strain mad1, active compounds read low 0.0553 | locus YGL167C, strain pmr1, active compounds read low 0.0771 | locus YGL173C, strain kem1, active compounds read low 0.0703 | locus YGL227W, strain vid30, active compounds read low 0.0629 | locus YGL240W, strain doc1, active compounds read low 0.089 | locus YGL248W, strain PDE1, active compounds read low 0.046 | locus YGL253W, strain hxk2, active compounds read low 0.0531 | locus YGR135W, strain pre9, active compounds read low 0.0589 | locus YGR229C, strain SMI1, active compounds read low 0.0609 | locus YGR252W, strain gcn5, active compounds read low 0.114 | locus YHR013C, strain ard1, active compounds read low 0.0983 | locus YHR027C, strain rpn1, active compounds read low 0.0623 | locus YHR030C, strain SLT2, active compounds read low 0.0501 and 0.104 | locus YHR079C, strain IRE1 (second series), active compounds read low 0.058 | locus YHR079C, strain IRE1, active compounds read low 0.114 | locus YHR094C, strain hxt1, active compounds read low 0.0575 | locus YHR129C, strain ARP1, active compounds read low 0.0576 | locus YHR142W, strain chs7, active compounds read low 0.0716 | locus YHR200W, strain rpn10, active compounds read low 0.0591 | locus YIL066C, strain RNR3, active compounds read low 0.143 | locus YIL073C, strain SPO22, active compounds read low 0.1 | locus YIL125W, strain kgd1, active compounds read low 0.0707 | locus YIR030C, strain dcg1, active compounds read low 0.0577 | locus YJL092W, strain hpr5, active compounds read low 0.0592 | locus YJL095W, strain BCK1 (second series), active compounds read low 0.0566 | locus YJL095W, strain BCK1, active compounds read low 0.0581 and 0.1 | locus YJL115W, strain asf1, active compounds read low 0.0714 | locus YJL129C, strain trk1, active compounds read low 0.0943 | locus YJL134W, strain LCB3, active compounds read low 0.048 | locus YJL154C, strain vps35, active compounds read low 0.0599 | locus YJL164C, strain tpk1, active compounds read low 0.0592 | locus YJL166W, strain qcr8, active compounds read low 0.0601 | locus YJL168C, strain set2, active compounds read low 0.0595 | locus YJL187C, strain SWE1 (second series), active compounds read low 0.0469 | locus YJL187C, strain SWE1, active compounds read low 0.058 | locus YJR043C, strain POL32, active compounds read low 0.0638
